For this assay, the system named is Sigma receptor 2. The assay is described as follows: radioligand displacement at receptors and transporters – biochemical, PDSP panel, Set 2, late-stage follow-up (AID 504381). The note with it: PDSP radioligand binding panel, at 10 µM, hits give high values. A general note: In a radioligand displacement assay an active substance lowers the binding of a labelled ligand.

Structures are written as SMILES. A number with no mark means an inactive call. No rule for the calls is given here.

Broadly, the inhibition is the relative decrease from the control value, in per cent.

In the case of `CC(=O)c1ccc2c(c1)Nc1ccccc1S2`, the inhibition was -12.2%.

For the origin of these results see PubChem BioAssay AID504381 (The Scripps Research Institute Molecular Screening Center, 2011).
